Data as given in PubChem BioAssay (NCI).
Compounds without any hit were thinned out: in the full panel of roughly 83,000, 20% have a hit.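 A percent growth of 40 corresponds to 60% growth inhibition; 0 means no net growth; -100 means all cells died. Active threshold: below 10.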 A number with no mark means an inactive call. Active and inactive are the calls of the source.

Experiments:
Assay in all cases: NCI-60 one-dose screen, 48 h (100 = growth as untreated, 0 = no growth, -100 = all killed)
Conditions in all cases: 10 µM unless noted
RPMI-8226 leukemia = test system: RPMI-8226 leukemia
OVCAR-8 ovarian = test system: OVCAR-8 ovarian
OVCAR-5 ovarian = test system: OVCAR-5 ovarian
OVCAR-4 ovarian = test system: OVCAR-4 ovarian
SK-OV-3 ovarian = test system: SK-OV-3 ovarian
IGROV1 ovarian = test system: IGROV1 ovarian
OVCAR-3 ovarian = test system: OVCAR-3 ovarian
HS 578T breast = test system: HS 578T breast
NCI/ADR-RES ovarian = test system: NCI/ADR-RES ovarian
T-47D breast = test system: T-47D breast

| Structure (SMILES) | growth (RPMI-8226 leukemia) | growth (OVCAR-8 ovarian) | growth (OVCAR-5 ovarian) | growth (OVCAR-4 ovarian) | growth (SK-OV-3 ovarian) | growth (IGROV1 ovarian) | growth (OVCAR-3 ovarian) | growth (HS 578T breast) | growth (NCI/ADR-RES ovarian) | growth (T-47D breast) |
| --- | --- | --- | --- | --- | --- | --- | --- | --- | --- | --- |
| Fc1ccc(-c2nnc(-c3c(-c4ccc(F)cc4)nc4ncccn34)o2)cc1 | 92.5% | 95.7% | 87.3% | 106% | 112% | 106% | 110% | 115% | 97.3% | 95.4% |
| O=Cc1c[nH]c2ccc(NC(=O)OCc3ccccc3)cc12 | 93% | 103% | 97.5% | 104% | 97.6% | 32.4% | 123% | 252% | 96.3% | 84.2% |
| COc1ccc2[nH]cc(/C=C3/C(=O)Nc4ccc(F)cc43)c2c1 | 62.4% | 84.1% | 88.5% | 75.6% | 104% | 98.2% | 108% | 72.6% | 84.9% | 92.2% |
| C/C(=C\CCc1ccsc1)CC/C=C(\C)CCCN1CCC(CO)CC1 | -31.1% (active) | 62.8% | 63.9% | 40.8% | 55.5% | 56.1% | 48.6% | 28.3% | 51% | 27.1% |
| N#Cc1c(N2CCOCC2)nc2sc3cc(Cl)ccc3n2c1=N | 94.4% | 95.7% | 95.2% | 102% | 67.3% | 67.2% | 104% | 66.8% | 99% | 33.1% |
| C=C1CC[C@@H]2[C@](C)(COC(C)=O)[C@H](OC(C)=O)CC[C@@]2(C)[C@@H]1CC(Nc1ccc(S(=O)(=O)Nc2cc(C)on2)cc1)C1=CCOC1=O (some centres not stated) | -15.2% (active) | 16.1% | 52.2% | 68.2% | 109% | 62.6% | 7.95% (active) |  | 31.6% | 63.6% |
| CCN1C[C@@H](C)n2c(c(O)c3c(=O)n(Cc4ccc(F)c(Cl)c4)nc(C(=O)NC)c32)C1=O | 19.4% | 22% | 88.6% | 80.2% | 43.5% | 28.7% | 38.1% |  | 15.3% | 27% |
| Cn1cc(-c2csc(-c3cn(C)c4ncccc34)n2)c2cccnc21 | 87.5% | 93.7% | 90.2% | 100% | 123% | 111% | 112% |  | 91.1% | 101% |
| CCCCCCC(C)(O)c1ccccc1 (configuration not stated) | 107% | 115% | 98.5% | 110% | 103% | 122% | 117% |  | 101% | 101% |
| Fc1ccc(-c2nc(Nc3ccc(-c4nc5ccccc5[nH]4)cc3)nc(N3CCOCC3)n2)cc1 | -73.4% (active) | -73.8% (active) | -74.7% (active) | -73.9% (active) | -89.9% (active) | -71.2% (active) | -95.6% (active) |  | -87.5% (active) | -64.8% (active) |
| Cn1cc(-c2nc(-c3c[nH]c4ncccc34)cs2)c2cccnc21 | 67.1% | 82.9% | 83.6% | 70.4% | 62% | 61.5% | 82.6% |  | 44.7% | 51.4% |
| COc1ccc(-n2nc3c(c2-c2ccc(OC)c(OC)c2)-c2oncc2CC3)cc1 | 56.7% | 84.7% | 99.5% | 86.1% | 106% | 99.1% | 76.4% |  | 80.6% | 71% |
| Cn1cc(-c2csc(-c3cn(C)c4ncccc34)n2)c2cc(F)cnc21 | 70.1% | 80.8% | 91.3% | 93.5% | 107% | 84% | 108% |  | 46.9% | 52.2% |
| O=C1/C(=C/c2ccc3cccc(Cl)c3n2)SC(=S)N1CCc1ccc(O)cc1 | 82.2% | 92.3% | 106% | 96.6% | 93.2% | 47% | 75.7% |  | 93% | 65.5% |
| COc1cc(C2CC(=O)Nc3c2cc(Br)c2ccccc32)cc(Br)c1OC (configuration not stated) | 43.3% | 31.7% | 76.2% | -64.2% (active) | -15.1% (active) | 26.7% | -13% (active) |  | 6.65% (active) | 4.99% (active) |
| COc1cc2cn3c4ccc(O)cc4nc(N)c3c2cc1OC | 19.9% | 29.6% | 45.3% | 38.7% | 27.2% | 33.9% | 1.25% (active) |  | 42.4% | 12.5% |
| COc1ccc2c(c1)C(=O)/C(=C/c1ccc([N+](=O)[O-])s1)O2 | -12% (active) | -5.24% (active) | 32.9% | -45% (active) | 74.6% | -58.3% (active) | -35.7% (active) | -6.61% (active) | 27.3% | -49.1% (active) |
| COc1ccc(CCN2CCCN3C2=Nc2ccccc2S3(=O)=O)cc1 | 29.9% | 36.2% | 43.4% | 54.1% | 48.6% | 50.8% | 6.69% (active) |  | 15.8% | 44.7% |
| COc1cc(C2CC(c3ccc(C)cc3)=NN2C(C)=O)ccc1Oc1ccnc2cc(Cl)ccc12 (configuration not stated) | 83.8% | 63.1% | 92% | -15.8% (active) | 13.5% | 81.2% | 29.1% | 7.55% (active) | 54.6% | 62.2% |
| C[C@]12CC[C@@H]3c4ccc(O)c([N+](=O)[O-])c4CC[C@H]3[C@@H]1CC[C@@H]2NS(=O)(=O)c1cccc(Br)c1 | 10.7% | 40% | 88.2% | 40.4% | 80.3% | 34.8% | 28.5% | 62.5% | 26.8% | 24.6% |
| O=c1cc(-c2cccnc2)oc2c1ccc1ccccc12 | 80.2% | 87% | 76.2% | 89.3% | 106% | 84.8% | 76.5% |  | 75.3% | 81.6% |
